Article PMC4336329 (PLoS ONE, 2015)
The campaign covered roughly 310,000 compounds. About 14,000 (4.5%) showed an effect of 50% or more. The effect is printed as a negative number. Many of the other results were omitted from the sample, so strong results are more common in it than they were.

Biological target: human ether-à-go-go-related gene (hERG) potassium channel (human, UniProt Q12809)
Assay: primary screen, population patch clamp on CHO cells stably expressing hERG; higher = less effect of the substance
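Also: peak tail current of the secondary pulse compared with the same well before compound.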

Sequence of human ether-à-go-go-related gene (hERG) potassium channel (Q12809 whole entry, looked up): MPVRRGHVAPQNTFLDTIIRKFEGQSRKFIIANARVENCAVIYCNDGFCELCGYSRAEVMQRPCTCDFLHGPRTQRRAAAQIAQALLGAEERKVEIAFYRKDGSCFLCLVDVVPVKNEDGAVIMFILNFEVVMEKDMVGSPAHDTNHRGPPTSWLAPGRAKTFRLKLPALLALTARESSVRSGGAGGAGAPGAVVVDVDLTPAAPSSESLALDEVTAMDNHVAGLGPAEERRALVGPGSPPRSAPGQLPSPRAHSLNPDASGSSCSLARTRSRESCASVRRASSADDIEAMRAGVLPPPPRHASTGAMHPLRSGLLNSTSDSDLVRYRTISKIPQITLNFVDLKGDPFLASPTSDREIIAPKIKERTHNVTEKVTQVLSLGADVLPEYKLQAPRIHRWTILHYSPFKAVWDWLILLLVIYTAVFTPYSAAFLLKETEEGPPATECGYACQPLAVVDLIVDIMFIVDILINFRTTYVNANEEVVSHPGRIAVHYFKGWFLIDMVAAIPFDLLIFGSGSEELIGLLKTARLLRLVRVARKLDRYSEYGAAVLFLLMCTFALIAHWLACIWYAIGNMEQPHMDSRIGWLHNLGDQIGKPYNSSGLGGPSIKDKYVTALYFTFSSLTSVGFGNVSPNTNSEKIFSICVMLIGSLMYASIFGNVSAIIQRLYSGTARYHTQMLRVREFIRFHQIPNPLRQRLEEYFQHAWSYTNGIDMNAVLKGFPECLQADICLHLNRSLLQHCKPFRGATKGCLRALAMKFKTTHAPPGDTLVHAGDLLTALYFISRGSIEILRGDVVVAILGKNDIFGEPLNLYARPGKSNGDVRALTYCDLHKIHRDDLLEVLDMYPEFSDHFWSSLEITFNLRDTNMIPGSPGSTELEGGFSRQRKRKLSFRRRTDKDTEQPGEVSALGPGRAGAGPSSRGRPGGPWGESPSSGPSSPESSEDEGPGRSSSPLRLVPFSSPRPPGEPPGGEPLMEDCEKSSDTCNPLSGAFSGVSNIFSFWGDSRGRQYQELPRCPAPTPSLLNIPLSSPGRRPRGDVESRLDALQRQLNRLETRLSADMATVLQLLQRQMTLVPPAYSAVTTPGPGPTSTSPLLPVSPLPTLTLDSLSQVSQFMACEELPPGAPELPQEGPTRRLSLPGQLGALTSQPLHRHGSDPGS

Compared with `O=c1c2cc([N+](=O)[O-])ccc2nc2n1CCCC2`, `Cc1cc([N+](=O)[O-])nn1CC(=O)NCc1ccccc1` is higher in “hERG current change (%, negative = inhibition) at 10uM” value: 4.82% for the first, 24.2% for the second.

Going from `CCOC(=O)C(Sc1nnc2c3ccccc3n(CC)c2n1)C(=O)OCC` to `CCOC(=O)c1sc(NC(=O)C(CC)Sc2nnc3c4ccccc4n(CC)c3n2)nc1C` (centres unmarked), the “hERG current change (%, negative = inhibition) at 10uM” value falls from -28.7% to -59.4%.

Going from `C=CCn1c2ccccc2c2nnc(SC(CC)C(=O)Nc3nc(C)c(C(=O)OCC)s3)nc21` (centres unmarked) to `CCOC(=O)C1=C(C)NC(=O)CC1c1ccccc1OC` (centres unmarked), the “hERG current change (%, negative = inhibition) at 10uM” value rises from -43.9% to 7.62%.

Compared with `Cc1ccc(-c2ccc(CCC(=O)O)n2Cc2ccco2)cc1`, `O=C(CSc1ccc2nnc(-c3cccnc3)n2n1)NCc1ccco1` is lower in “hERG current change (%, negative = inhibition) at 10uM” value: 12.2% for the first, -44.3% for the second.

Going from `Cc1ccc(C(C)C)c(OCCCn2ccnc2C)c1.O=C(O)C(=O)O` to `Cc1ccc(C(C)C)c(OCCn2ccnc2C)c1.O=C(O)C(=O)O`, the “hERG current change (%, negative = inhibition) at 10uM” value rises from -63.8% to -35.1%.

Compared with `Cc1ccc(OCCCCn2ccnc2C)c(C)c1.O=C(O)C(=O)O`, `Cc1ccc(OCCCCn2cnc3ccccc32)c(C)c1.O=C(O)C(=O)O` is higher in “hERG current change (%, negative = inhibition) at 10uM” value: -64.1% for the first, -20.5% for the second.

Going from `Cc1ccc(OCC(=O)NC2CCCC2)c(C)c1` to `Cc1ccc(OCCCCNC2CCCCC2)c(C)c1.O=C(O)C(=O)O`, the “hERG current change (%, negative = inhibition) at 10uM” value falls from 2.93% to -42.8%.

Going from `Cc1ccc(C(C)C)c(OCCN(C)C)c1.O=C(O)C(=O)O` to `CCC(C)c1ccccc1NC(=O)C(C)NCCN(C)C.O=C(O)C(=O)O` (centres unmarked), the “hERG current change (%, negative = inhibition) at 10uM” value rises from -5.47% to 10.3%.

Going from `COc1ccc(OCCn2ccnc2C)cc1.O=C(O)C(=O)O` to `COc1ccc(NC(=O)Cc2ccccc2)cc1`, the “hERG current change (%, negative = inhibition) at 10uM” value rises from -0.197% to 4.36%.

Going from `Cc1ccc(OCCCCNC2CCCC(C)C2C)c(C)c1.O=C(O)C(=O)O` (centres unmarked) to `COc1ccc(NC2CCCN(C(=O)c3cccc(C)n3)C2)cc1OC` (centres unmarked), the “hERG current change (%, negative = inhibition) at 10uM” value rises from -56.9% to 18.5%.

First: Cc1cc(C)nc(N/N=C/c2cn[nH]c2-c2ccccc2)n1
Second: COc1ccc(N2C(=O)CN=C2Nc2nc(C)cc(C)n2)cc1OC
The “hERG current change (%, negative = inhibition) at 10uM” value of the first is lower: -6.34% for the first, -4.68% for the second.

Compared with `CC(C(=O)N=c1sc2ccccc2n1C)N1C(=O)C2CC=CCC2C1=O` (centres unmarked), `CCn1c(=O)cc(SCC(=O)N2CCN(C)CC2)c2ccccc21` is higher in “hERG current change (%, negative = inhibition) at 10uM” value: -40.2% for the first, 6.22% for the second.

Compared with `Cc1cccc(C)c1NC(=O)CNC(=O)C(NC(=O)c1ccc(C(C)(C)C)cc1)C(C)C` (centres unmarked), `Cc1cccc(NC(=S)NCc2ccc3c(c2)cc(C)n3C)c1C` is lower in “hERG current change (%, negative = inhibition) at 10uM” value: 14.4% for the first, -9.2% for the second.

Compared with `CCc1nnc(NC(=O)CN2CCN(c3ccccc3F)CC2)s1.Cl`, `Cn1c(=O)cc(SCC(=O)NCCN2CCN(c3ccccc3F)CC2)c2cc(Cl)ccc21` is lower in “hERG current change (%, negative = inhibition) at 10uM” value: -12.9% for the first, -54.1% for the second.

First: CSc1ccc(CCCCCCOC(=O)C(C)(C)C)cc1
Second: COc1ccc(/C=C/C(=O)NCCCc2ccccc2)cc1
The “hERG current change (%, negative = inhibition) at 10uM” value of the first is higher: 3.95% for the first, -46.8% for the second.

Going from `CCn1c(=O)cc(SCC(=O)NCCN2CCN(Cc3ccccc3)CC2)c2ccccc21` to `CCn1c(=O)cc(SCC(=O)NCCCN2CCN(c3ccccc3F)CC2)c2ccccc21`, the “hERG current change (%, negative = inhibition) at 10uM” value falls from -49.4% to -62.2%.

Compared with `Cn1c(=O)cc(SCC(=O)NCc2ccc(F)cc2)c2ccccc21`, `Cn1c(=O)cc(SCC(=O)NCCCN2CCN(c3ccc(F)cc3)CC2)c2ccccc21` is lower in “hERG current change (%, negative = inhibition) at 10uM” value: -17.4% for the first, -69.2% for the second.

Going from `Cn1c(=O)cc(SCC(=O)NCCCN2CCN(c3ccccc3F)CC2)c2ccccc21` to `Cn1c(=O)cc(OCC(=O)NCCCN2CCN(c3ccccc3F)CC2)c2ccccc21`, the “hERG current change (%, negative = inhibition) at 10uM” value rises from -55.5% to -45.4%.

Compared with `CCn1c(=O)cc(SCC(=O)NCCCN2CCC(C)CC2)c2ccccc21`, `Cn1c(=O)cc(SCC(=O)NCCCN2CCOCC2)c2ccccc21` is higher in “hERG current change (%, negative = inhibition) at 10uM” value: -13% for the first, -2.51% for the second.

Going from `CCn1c(=O)cc(SCC(=O)N2CCN(c3ccccc3F)CC2)c2ccccc21` to `CCn1c(=O)cc(SCC(=O)N2CCN(c3ccccc3OC)CC2)c2ccccc21`, the “hERG current change (%, negative = inhibition) at 10uM” value falls from -21.7% to -52%.

Going from `CCn1c(=O)cc(SCC(=O)NCCCN2CCN(c3ccc(F)cc3)CC2)c2ccccc21` to `Cn1c(=O)cc(OCCCC(=O)NCCN2CCN(c3ccccc3F)CC2)c2ccccc21`, the “hERG current change (%, negative = inhibition) at 10uM” value rises from -46% to -7.18%.

Going from `COc1ccc(-c2c(C)oc3c(CN4CCOCC4)c(O)ccc3c2=O)cc1` to `COc1ccc(-c2cc(O)cc(O)c2)cc1`, the “hERG current change (%, negative = inhibition) at 10uM” value falls from 7.31% to -3.33%.

First: O=C(O)CC(NC(=O)OCc1ccccc1)c1ccc(Br)cc1 (centres unmarked)
Second: CC(C)C(=O)NN(C(=O)c1ccccc1)c1ccccc1
The “hERG current change (%, negative = inhibition) at 10uM” value of the first is lower: 20.2% for the first, 20.4% for the second.

Going from `CCCn1c(=O)c2c(nc(Br)n2CCC)n(C)c1=O` to `CCOc1ccc(CCNC(=O)CSc2cc(=O)n(C)c3ccc(Cl)cc23)cc1OCC`, the “hERG current change (%, negative = inhibition) at 10uM” value falls from -1.31% to -21.4%.

First: CSCCC1NC(=O)N(CC(=O)Nc2c(Cl)cc(Cl)cc2Cl)C1=O (centres unmarked)
Second: CC(=O)Nc1ccc(Sc2ncccc2C(=O)Nc2cc(Cl)cc(Cl)c2)cn1
The “hERG current change (%, negative = inhibition) at 10uM” value of the first is lower: -2.68% for the first, 26.7% for the second.

First: O=c1[nH]c(O)c(C=Nc2ccc(F)c(Cl)c2)c(=O)[nH]1
Second: Cc1ccc2[nH]c(=O)c(NC(N)=S)nc2c1
The “hERG current change (%, negative = inhibition) at 10uM” value of the first is lower: 7.3% for the first, 14% for the second.

First: Cc1ccc(S(=O)(=O)Oc2ccc(/C=N/N=C3/NC(=O)C(CC(=O)O)S3)cc2)cc1[N+](=O)[O-] (centres unmarked)
Second: O=C(O)CC1c2ccccc2CCN1S(=O)(=O)c1ccccc1 (centres unmarked)
The “hERG current change (%, negative = inhibition) at 10uM” value of the first is higher: 24% for the first, -1.51% for the second.

Compared with `S=c1nc(C2CCCCC2)n(-c2ccccc2)[nH]1`, `Cl.OC1(c2ccc(F)cc2)CCN(Cc2ccccc2)C1` (centres unmarked) is lower in “hERG current change (%, negative = inhibition) at 10uM” value: 15.6% for the first, -15.1% for the second.

First: O=C(C1CC1)N1CCN(C(c2ccccc2)c2ccccc2)CC1
Second: Cl.c1ccc(C(OCCN2CCNCC2)c2ccccc2)cc1
The “hERG current change (%, negative = inhibition) at 10uM” value of the first is higher: 6.33% for the first, -11.9% for the second.

Compared with `Cc1ccccc1-n1nc2c(c1NC(=O)c1ccc3c(c1)OCO3)CS(=O)(=O)C2`, `O=C(CSc1ccc2nnc(-c3ccccn3)n2n1)Nc1ccc2c(c1)OCO2` is lower in “hERG current change (%, negative = inhibition) at 10uM” value: -17.6% for the first, -33.7% for the second.

Compared with `CNC(=S)N/N=C/c1ccccc1OCC(=O)O`, `CN(C)/C=C(\C#N)C(=O)N/N=C/c1ccc(F)cc1` is lower in “hERG current change (%, negative = inhibition) at 10uM” value: 18.4% for the first, -10.1% for the second.

First: O=C(O)C1(c2ccccc2)CCN(S(=O)(=O)c2ccc(F)c(F)c2)CC1
Second: O=S(=O)(c1ccc(F)cc1)N1CCN(CCc2ccccc2)CC1
The “hERG current change (%, negative = inhibition) at 10uM” value of the first is higher: 2.44% for the first, -8.48% for the second.

Compared with `COc1ccc(/C=C/c2cc[n+](C(=O)Cc3ccccc3)cc2)cc1.[Cl-]`, `Cl.OC1(c2ccc3ccccc3c2)CCN(Cc2ccccc2)C1` (centres unmarked) is lower in “hERG current change (%, negative = inhibition) at 10uM” value: -51.2% for the first, -57.1% for the second.

Compared with `CCC(=O)Nc1ccc(OCC2CCCO2)cc1` (centres unmarked), `O=C(CSc1ccc2nnc(-c3cccnc3)n2n1)NCC1CCCO1` (centres unmarked) is lower in “hERG current change (%, negative = inhibition) at 10uM” value: 7.08% for the first, -9.66% for the second.

First: c1ccc(CN2CCN(Cc3ccc4ccccc4c3)CC2)cc1
Second: c1ccc(COCCN2CCN(CCOCc3ccccc3)CC2)cc1
The “hERG current change (%, negative = inhibition) at 10uM” value of the first is higher: 5.24% for the first, -39.5% for the second.

Going from `c1ccc2c(c1)OCC(CNc1ncnc3sccc13)O2` (centres unmarked) to `O=C(CSc1ccccn1)NCc1ccc2c(c1)OCO2`, the “hERG current change (%, negative = inhibition) at 10uM” value rises from -20.9% to 3.5%.

Compared with `Cc1ccc(NC2=NCC(=O)N2Cc2ccc3c(c2)OCO3)c(C)c1`, `O=C(CSc1ccc2nnc(-c3cccnc3)n2n1)NCc1ccc2c(c1)OCO2` is lower in “hERG current change (%, negative = inhibition) at 10uM” value: -1.91% for the first, -53.3% for the second.

Going from `c1ccc(CN2CCN(c3ncccn3)CC2)cc1` to `CCC(C(=O)N1CCN(c2ncccn2)CC1)c1ccccc1` (centres unmarked), the “hERG current change (%, negative = inhibition) at 10uM” value falls from 11.6% to -0.742%.

Compared with `Cl.c1ccc(CCCN2CCN(CCOC(c3ccccc3)c3ccccc3)CC2)cc1`, `Cl.Fc1ccc(C(OCCN2CCN(CCCc3ccccc3)CC2)c2ccc(F)cc2)cc1` is lower in “hERG current change (%, negative = inhibition) at 10uM” value: -71.8% for the first, -77.4% for the second.

Going from `O=C(O)/C=C\C(=O)O.c1ccc(C(OCCN2CCN(c3ncccn3)CC2)c2ccccc2)cc1` to `O=C1CCN(CCCc2ccccc2)CCN1CCO`, the “hERG current change (%, negative = inhibition) at 10uM” value rises from -65.9% to 2.01%.

First: C=CCN(CC=C)C(=O)C[n+]1ccc(C(N)=O)cc1.[Cl-]
Second: O=C(CSc1ccc2nnc(-c3ccccn3)n2n1)NCc1ccc2c(c1)OCO2
The “hERG current change (%, negative = inhibition) at 10uM” value of the first is higher: -0.0573% for the first, -74.4% for the second.

Going from `O=C(CSc1ccc2nnc(-c3ccccn3)n2n1)Nc1ccc2c(c1)OCCO2` to `O=C(CSc1ccc2nnc(-c3ccncc3)n2n1)Nc1ccc2c(c1)OCO2`, the “hERG current change (%, negative = inhibition) at 10uM” value rises from -40.6% to 7.8%.

First: O=C(CSc1ccc2nnc(-c3ccccc3)n2n1)NCc1ccc2c(c1)OCO2
Second: CC1(C)N=C(c2ccccc2)[C@@H]2C(c3ccc([N+](=O)[O-])cc3)N21 (some centres unmarked)
The “hERG current change (%, negative = inhibition) at 10uM” value of the first is lower: -80.3% for the first, -31.6% for the second.

Going from `CC(=O)c1ccc(NC(=O)CSc2nc(N3CCOCC3)nc(N3CCOCC3)n2)cc1` to `CC12CCC(C(=O)Nc3nc4ccc(Br)cc4s3)(OC1=O)C2(C)C` (centres unmarked), the “hERG current change (%, negative = inhibition) at 10uM” value rises from -7.67% to -2.78%.

With `Cc1ccc(NS(=O)(=O)c2c(C)nc3sccn3c2=O)c(C)c1` the “hERG current change (%, negative = inhibition) at 10uM” value was -15.2%.
